What was measured:
Assay in all cases: log2 ratio of Biotin-Ahx-Ub-VS probe labelling (fragment/DMSO); higher = less target engagement (more negative = stronger competition), active = hit call of the paper (q ≤ 0.05, log2 ratio ≤ -1)
Conditions in all cases: compound concentration: 200 uM; treatment time: 3 h
OTUD6B = target: T1, OTUD6B (UniProt Q8N6M0)
T1 sequence (whole entry): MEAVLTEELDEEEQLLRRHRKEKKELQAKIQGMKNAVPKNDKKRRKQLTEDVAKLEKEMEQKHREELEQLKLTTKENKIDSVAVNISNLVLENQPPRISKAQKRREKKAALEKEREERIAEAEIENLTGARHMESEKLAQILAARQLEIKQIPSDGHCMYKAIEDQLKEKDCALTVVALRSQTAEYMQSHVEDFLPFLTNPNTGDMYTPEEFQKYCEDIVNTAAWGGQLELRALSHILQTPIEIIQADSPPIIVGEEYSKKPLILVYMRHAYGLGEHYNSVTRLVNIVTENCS
Method in brief: (§1)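 HEK293T lysate (495 µg per sample, in Tris/CHAPS/IGEPAL buffer with protease inhibitors) was treated in triplicate with fragment at 200 µM or with DMSO for 3 h. It was then treated with Biotin-Ahx-Ub-VS (0.5 µM final) for 1 h. Labelled DUBs were NeutrAvidin-enriched, digested with LysC and trypsin, and run by diaPASEF LC-MS/MS. Spectronaut label-free quantities were global-median-normalised. Values are average log2 ratios fragment/DMSO by unpaired t-test, using proteins with ≥2 unique peptides.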

OTUD7B = target: T2, OTUD7B (UniProt Q6GQQ9)
T2 sequence (whole entry): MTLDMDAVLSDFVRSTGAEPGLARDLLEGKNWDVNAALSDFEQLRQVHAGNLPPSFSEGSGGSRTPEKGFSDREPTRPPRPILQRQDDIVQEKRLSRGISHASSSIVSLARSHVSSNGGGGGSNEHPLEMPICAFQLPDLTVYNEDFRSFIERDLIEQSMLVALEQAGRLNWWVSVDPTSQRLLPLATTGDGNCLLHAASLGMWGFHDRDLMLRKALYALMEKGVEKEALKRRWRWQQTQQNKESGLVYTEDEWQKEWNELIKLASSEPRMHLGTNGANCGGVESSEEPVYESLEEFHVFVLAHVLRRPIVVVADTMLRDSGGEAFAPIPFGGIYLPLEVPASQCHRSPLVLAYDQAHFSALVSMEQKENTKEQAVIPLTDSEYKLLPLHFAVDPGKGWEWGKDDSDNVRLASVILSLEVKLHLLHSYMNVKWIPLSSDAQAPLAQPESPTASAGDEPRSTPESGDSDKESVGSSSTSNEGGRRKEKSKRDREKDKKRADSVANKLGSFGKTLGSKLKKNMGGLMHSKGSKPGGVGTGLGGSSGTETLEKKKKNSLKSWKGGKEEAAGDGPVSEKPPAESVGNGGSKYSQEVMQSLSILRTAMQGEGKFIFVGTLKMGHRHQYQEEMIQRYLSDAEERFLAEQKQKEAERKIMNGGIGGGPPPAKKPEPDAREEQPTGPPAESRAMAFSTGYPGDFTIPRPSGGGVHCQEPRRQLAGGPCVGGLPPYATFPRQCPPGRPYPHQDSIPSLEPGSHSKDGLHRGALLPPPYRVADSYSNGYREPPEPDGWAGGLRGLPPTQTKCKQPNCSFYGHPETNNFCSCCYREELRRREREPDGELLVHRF
Method in brief: as §1

PRPF8 = PRPF8 (UniProt Q6P2Q9)
Method in brief: as §1

PSMD7 = target: T3, PSMD7 (UniProt P51665)
T3 sequence (whole entry): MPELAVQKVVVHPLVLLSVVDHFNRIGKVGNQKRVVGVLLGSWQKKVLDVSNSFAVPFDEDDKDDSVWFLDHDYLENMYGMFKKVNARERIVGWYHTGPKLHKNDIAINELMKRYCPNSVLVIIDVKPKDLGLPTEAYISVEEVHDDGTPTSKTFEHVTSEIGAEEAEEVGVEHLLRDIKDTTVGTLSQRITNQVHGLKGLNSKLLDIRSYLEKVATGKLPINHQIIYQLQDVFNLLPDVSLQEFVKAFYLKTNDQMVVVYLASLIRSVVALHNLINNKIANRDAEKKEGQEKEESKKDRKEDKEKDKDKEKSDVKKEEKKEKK
Method in brief: as §1

UCHL1 = UCHL1 (UniProt P09936)
Chain of UCHL1 (P09936 whole entry, looked up): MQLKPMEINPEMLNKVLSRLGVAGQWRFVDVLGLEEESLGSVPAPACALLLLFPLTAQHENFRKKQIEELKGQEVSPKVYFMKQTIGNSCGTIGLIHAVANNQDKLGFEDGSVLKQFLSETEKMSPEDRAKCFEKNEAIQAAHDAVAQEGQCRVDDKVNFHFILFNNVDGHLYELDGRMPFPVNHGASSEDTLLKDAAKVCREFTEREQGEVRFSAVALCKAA
Method in brief: as §1

UCHL3 = target: T4, UCHL3 (UniProt P15374)
T4 sequence (whole entry): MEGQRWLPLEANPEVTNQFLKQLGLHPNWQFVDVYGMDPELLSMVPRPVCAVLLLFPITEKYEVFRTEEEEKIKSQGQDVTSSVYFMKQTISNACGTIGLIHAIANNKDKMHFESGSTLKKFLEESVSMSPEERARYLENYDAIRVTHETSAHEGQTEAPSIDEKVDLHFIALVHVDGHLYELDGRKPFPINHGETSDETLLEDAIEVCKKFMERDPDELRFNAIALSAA
Method in brief: as §1

UCHL5 = target: T5, UCHL5 (UniProt Q9Y5K5)
T5 sequence (whole entry): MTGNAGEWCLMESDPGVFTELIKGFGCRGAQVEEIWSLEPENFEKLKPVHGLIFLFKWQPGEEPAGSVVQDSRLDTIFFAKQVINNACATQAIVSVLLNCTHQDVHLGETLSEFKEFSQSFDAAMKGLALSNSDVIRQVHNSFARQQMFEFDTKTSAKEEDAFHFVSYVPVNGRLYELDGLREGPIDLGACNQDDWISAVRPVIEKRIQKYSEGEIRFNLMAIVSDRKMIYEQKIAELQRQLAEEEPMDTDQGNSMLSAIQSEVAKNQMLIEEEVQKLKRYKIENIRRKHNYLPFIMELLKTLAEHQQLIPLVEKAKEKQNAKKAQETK
Method in brief: as §1

USP10 = USP10 (UniProt Q14694)
Chain of USP10 (Q14694 whole entry): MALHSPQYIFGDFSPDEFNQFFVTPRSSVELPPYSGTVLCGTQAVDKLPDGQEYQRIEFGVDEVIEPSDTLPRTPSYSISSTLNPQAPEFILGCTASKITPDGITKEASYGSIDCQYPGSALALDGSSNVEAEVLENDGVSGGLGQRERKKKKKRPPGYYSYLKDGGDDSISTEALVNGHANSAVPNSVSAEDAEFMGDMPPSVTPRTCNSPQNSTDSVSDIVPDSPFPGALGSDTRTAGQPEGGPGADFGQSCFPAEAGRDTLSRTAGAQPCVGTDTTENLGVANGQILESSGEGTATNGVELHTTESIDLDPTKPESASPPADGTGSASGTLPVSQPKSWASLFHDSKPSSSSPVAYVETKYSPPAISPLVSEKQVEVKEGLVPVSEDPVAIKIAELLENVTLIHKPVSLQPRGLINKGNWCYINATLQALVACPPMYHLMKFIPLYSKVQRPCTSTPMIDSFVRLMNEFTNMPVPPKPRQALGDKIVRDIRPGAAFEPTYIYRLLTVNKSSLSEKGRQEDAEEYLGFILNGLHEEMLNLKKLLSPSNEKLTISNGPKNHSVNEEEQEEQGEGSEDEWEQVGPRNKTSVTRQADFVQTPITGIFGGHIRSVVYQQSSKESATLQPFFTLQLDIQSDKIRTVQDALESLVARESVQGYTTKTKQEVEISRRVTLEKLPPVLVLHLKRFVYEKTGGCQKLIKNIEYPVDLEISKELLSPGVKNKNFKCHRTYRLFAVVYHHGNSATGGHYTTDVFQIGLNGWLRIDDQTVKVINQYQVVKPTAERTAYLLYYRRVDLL
Method in brief: as §1

USP15 = target: T6, USP15 (UniProt Q9Y4E8)
T6 sequence (whole entry): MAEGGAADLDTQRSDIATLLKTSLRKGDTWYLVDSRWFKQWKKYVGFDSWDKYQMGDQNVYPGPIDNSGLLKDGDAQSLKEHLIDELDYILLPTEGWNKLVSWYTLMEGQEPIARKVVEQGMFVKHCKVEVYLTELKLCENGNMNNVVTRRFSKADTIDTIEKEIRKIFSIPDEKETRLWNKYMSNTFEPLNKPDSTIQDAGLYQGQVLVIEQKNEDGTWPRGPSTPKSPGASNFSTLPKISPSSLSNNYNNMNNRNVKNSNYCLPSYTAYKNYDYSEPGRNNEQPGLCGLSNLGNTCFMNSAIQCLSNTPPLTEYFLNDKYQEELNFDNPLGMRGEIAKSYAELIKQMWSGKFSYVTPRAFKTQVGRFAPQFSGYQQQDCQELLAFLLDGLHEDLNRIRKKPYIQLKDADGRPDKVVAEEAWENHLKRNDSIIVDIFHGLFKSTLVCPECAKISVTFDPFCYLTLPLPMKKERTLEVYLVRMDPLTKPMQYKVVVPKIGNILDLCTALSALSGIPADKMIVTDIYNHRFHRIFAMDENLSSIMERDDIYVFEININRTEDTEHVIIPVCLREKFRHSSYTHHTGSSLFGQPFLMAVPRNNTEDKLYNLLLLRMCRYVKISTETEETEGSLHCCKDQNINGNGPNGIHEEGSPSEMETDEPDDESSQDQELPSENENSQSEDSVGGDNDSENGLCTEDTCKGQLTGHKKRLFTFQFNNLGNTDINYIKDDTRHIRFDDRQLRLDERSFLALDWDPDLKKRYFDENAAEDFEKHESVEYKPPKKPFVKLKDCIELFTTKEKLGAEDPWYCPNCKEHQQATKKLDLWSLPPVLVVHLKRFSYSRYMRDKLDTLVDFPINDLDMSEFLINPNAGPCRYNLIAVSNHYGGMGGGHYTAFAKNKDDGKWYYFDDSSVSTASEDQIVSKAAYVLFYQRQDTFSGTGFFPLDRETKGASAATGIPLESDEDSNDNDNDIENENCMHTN
Method in brief: as §1

USP16 = USP16 (UniProt Q9Y5T5)
Chain of USP16 (Q9Y5T5 whole entry, looked up): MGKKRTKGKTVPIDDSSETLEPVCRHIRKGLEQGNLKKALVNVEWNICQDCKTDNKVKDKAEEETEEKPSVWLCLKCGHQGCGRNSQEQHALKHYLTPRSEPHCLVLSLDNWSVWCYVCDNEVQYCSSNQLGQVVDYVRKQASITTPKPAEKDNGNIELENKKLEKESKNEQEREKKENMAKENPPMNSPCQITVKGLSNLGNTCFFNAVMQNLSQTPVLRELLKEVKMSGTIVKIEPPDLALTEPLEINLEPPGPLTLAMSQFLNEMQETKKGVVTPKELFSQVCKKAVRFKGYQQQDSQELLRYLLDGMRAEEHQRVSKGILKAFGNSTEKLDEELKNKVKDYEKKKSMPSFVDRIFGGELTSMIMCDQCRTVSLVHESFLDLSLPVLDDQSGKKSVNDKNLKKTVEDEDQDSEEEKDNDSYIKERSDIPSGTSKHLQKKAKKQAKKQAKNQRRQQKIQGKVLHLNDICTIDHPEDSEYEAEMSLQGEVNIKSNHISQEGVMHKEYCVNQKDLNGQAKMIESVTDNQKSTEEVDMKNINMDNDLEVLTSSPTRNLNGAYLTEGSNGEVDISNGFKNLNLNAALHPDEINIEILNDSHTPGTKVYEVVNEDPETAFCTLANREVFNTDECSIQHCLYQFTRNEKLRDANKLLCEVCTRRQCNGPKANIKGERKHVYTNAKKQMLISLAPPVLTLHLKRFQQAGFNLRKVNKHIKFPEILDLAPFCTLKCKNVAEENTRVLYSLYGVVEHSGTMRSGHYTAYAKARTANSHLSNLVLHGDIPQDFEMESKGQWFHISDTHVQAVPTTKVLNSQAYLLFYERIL
Method in brief: as §1

Measured: log2 ratio of Biotin-Ahx-Ub-VS probe labelling

COCC[C@@H](NC(=O)CCl)c1ccccc1
inactive: OTUD6B 0.0947 | OTUD7B -0.357 | PRPF8 -0.103 | PSMD7 -0.216 | UCHL3 0.334 | UCHL5 -0.0927 | USP10 0.0397 | USP15 -0.00696 | USP16 -0.303
active: UCHL1 -1.4

Source: the supplement of paper PMC11732987, “Enantioselective OTUD7B fragment discovery through chemoproteomics screening and high-throughput optimisation” (Communications Chemistry, 2025)
